Bioassay records: PubChem, several laboratories
Rows were chosen to be rich in hits. Some 4.6% of all compounds tested hit in one or more screens of this group.
NLRP3 yeast inh: inhibitors of NALP3 inflammasome in yeast; inhibition, % at 10 µM; Yeast reconstituted NLRP3/ASC/caspase-1, beta-gal luminescence, 24 h; 0.39% of 330,000 active; AID 2825;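 active = inhibition of 50% or more; inactive = inhibition below 50%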;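 also: plate controls were induced DMSO wells for no effect and uninduced yeast grown without galactose for full effect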
SKKanGAS inh: SKKanGAS growth inhibition; S. pyogenes SKKanGAS, kanamycin growth, BacTiter-Glo, 6 h; inhibition, % at 7.5 µM; 1.3% of 300,000 active; AID 1662;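 active = mean replicate score, as percent of positive control median, at least 50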;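 also: strain carries kanamycin resistance gene driven by streptokinase promoter and grows in 40 µg/ml kanamycin; loss of luminescence reflects streptokinase promoter inhibition or plain growth inhibition; 0% = median of DMSO wells and 100% = positive control at its reference dose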
PfHsp90 set2: inhibits growth of yeast expressing Plasmodium falciparum Hsp90. inhibition, % at 9.4 µM. S. cerevisiae expressing PfHsp90, BacTiter-Glo ATP, 48 h; yeast lacking PDR1 and PDR3 efflux regulators. 0.32% of 310,000 active;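 active = every replicate shows inhibition above about 80%, whatever the replicate mean, limit read from the data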;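 also: 0% = DMSO neutral controls and 100% = 20 µM radicicol positive controls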
tim10-1 inh: tim10-1 yeast growth inhibition; AID 463190; 2.2% of 330,000 active; inhibition, % at 20 µM; S. cerevisiae tim10-1 ts strain growth, BacTiter-Glo, 24 h;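 active = inhibition of at least 40%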;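 also: mutant grown at 25 °C; 0% = DMSO wells with yeast and 100% = wells holding no yeast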
TIM10 inh: growth inhibitors of TIM10 yeast strain; S. cerevisiae TIM10 strain growth, BacTiter-Glo luminescence, 24 h; inhibition, % at 10 µM; 1.4% of 330,000 active; AID 463195;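 active = inhibition of 40% or more at the single tested concentration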;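 also: wild-type TIM10 isogenic control strain grown at permissive 25 °C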
tim23-1 inh: inhibits growth of tim23-1 mutant yeast | inhibition, % at 20 µM | S. cerevisiae tim23-1 growth, BacTiter-Glo luminescence, 24 h | 1.3% of 330,000 active;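 active = growth inhibition of the mutant yeast at or above 50%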;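 also: temperature-sensitive mutant grown at 25 °C; plate controls were DMSO-treated mutant yeast for no effect and medium wells lacking yeast for full effect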
tim23-1 confirm: tim23-1 yeast growth inhibition, confirmed; S. cerevisiae tim23-1 growth, BacTiter-Glo luminescence, 24 h; 83% of 4,400 active; shares compounds with tim23-1 inh; AID 463218; inhibition, % at 20 µM;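 active = inhibition above about 39% in either of two replicate wells at 20 µM, limit read from the data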;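 also: temperature-sensitive tim23-1 mutant grown at 25 °C; 0% = DMSO wells with yeast and 100% = medium wells without yeast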
Starred values were filed as active, the others as inactive.

For CCOC(=O)N1CCN(C(=O)c2ccc3nc(N4CCC(C)CC4)sc3c2)CC1 the results were NLRP3 yeast inh 18, SKKanGAS inh 4, PfHsp90 set2 13, tim10-1 inh 37, TIM10 inh 27 and tim23-1 inh 23.
Screening C/C(=C\C(=O)c1ccc(C)cc1)Nc1cccc(O)c1 returned NLRP3 yeast inh 34, SKKanGAS inh -3, PfHsp90 set2 -24, tim10-1 inh 3, TIM10 inh -3, tim23-1 inh 51* and tim23-1 confirm 34.
Screening CCc1ccc(CN(C)C(=O)c2cc(COc3cc(C)c(Cl)c(C)c3)on2)nc1 returned NLRP3 yeast inh 5, SKKanGAS inh -5, PfHsp90 set2 -10, tim10-1 inh 38, TIM10 inh 29 and tim23-1 inh 29.
`Cc1cc(=O)oc2cc(OCc3ccc(C(=O)N4CCN(c5ccc([N+](=O)[O-])cc5)CC4)cc3)ccc12` gave SKKanGAS inh 22 and PfHsp90 set2 6.
CC1=NN(c2nc(-c3ccc(C#N)cc3)cs2)C(=O)C1 was read as NLRP3 yeast inh 27, SKKanGAS inh -14, tim10-1 inh 38, TIM10 inh 5 and tim23-1 inh 8.
For CCOc1nc2ccccc2cc1C=O the results were NLRP3 yeast inh 17, SKKanGAS inh 0, PfHsp90 set2 -21, tim10-1 inh -19, TIM10 inh 13, tim23-1 inh 72* and tim23-1 confirm 59*.
For CCCCCC(=O)N1CCCC(c2nc(-c3ccc(OC)cc3)no2)C1 (stereo unspecified) the results were NLRP3 yeast inh 5, SKKanGAS inh -6, PfHsp90 set2 53, tim10-1 inh 35, TIM10 inh 34 and tim23-1 inh 28.
Screening C=CCNc1nc(Nc2ccc([N+](=O)[O-])cc2)nc(OCC)n1 returned NLRP3 yeast inh 16, SKKanGAS inh -4, PfHsp90 set2 -54, tim10-1 inh 10, TIM10 inh -30 and tim23-1 inh -18.
`Cc1cccc(NC(=S)NCc2ccccc2Cl)c1C` gave NLRP3 yeast inh -9, SKKanGAS inh 3, PfHsp90 set2 -1, tim10-1 inh 12, TIM10 inh 15 and tim23-1 inh 8.
Screening O=C(Nc1ccc2c(c1)OCCO2)c1ccccc1F returned NLRP3 yeast inh 17, SKKanGAS inh 1, PfHsp90 set2 5, tim10-1 inh 36, TIM10 inh 37, tim23-1 inh 66* and tim23-1 confirm 40*.
For CCCN(CCC)S(=O)(=O)c1ccc(C(=O)N2CCCc3ccccc32)cc1 the results were NLRP3 yeast inh 7, SKKanGAS inh 6, PfHsp90 set2 10, tim10-1 inh 28, TIM10 inh -7 and tim23-1 inh 31.
`CSc1nc2ccc(NS(=O)(=O)c3ccc4c(c3)OCCO4)cc2s1` gave NLRP3 yeast inh 11, SKKanGAS inh 1, PfHsp90 set2 -11, tim10-1 inh 22, TIM10 inh 8 and tim23-1 inh 29.
Cc1ccc(S(=O)(=O)N2CCC(C(=O)OCC(=O)N3CCCC3=O)CC2)cc1C was read as NLRP3 yeast inh 22, SKKanGAS inh 1, tim10-1 inh -1, TIM10 inh 4 and tim23-1 inh -10.
Screening CCc1cc(=O)n2[nH]c(C)c(-c3ccc(OC)cc3)c2n1 returned NLRP3 yeast inh 14, SKKanGAS inh -2, PfHsp90 set2 4, tim10-1 inh 20, TIM10 inh 9 and tim23-1 inh 12.
Clc1nssc1=Nc1nncs1 was read as NLRP3 yeast inh 7, PfHsp90 set2 5, tim10-1 inh 32, TIM10 inh 8, tim23-1 inh 52* and tim23-1 confirm 76*.
Cc1noc(COc2ccccc2OCC(N)=O)n1 was read as NLRP3 yeast inh 18, SKKanGAS inh -3, tim10-1 inh -4, TIM10 inh 6 and tim23-1 inh 10.
`O=C(Nc1nc2ccc(S(=O)(=O)N3CCCCC3)cc2s1)C1CCCO1` (stereo unspecified) gave NLRP3 yeast inh 14, SKKanGAS inh -2, PfHsp90 set2 -10, tim10-1 inh 40, TIM10 inh 33, tim23-1 inh 53* and tim23-1 confirm 47*.
`CCn1c(/C=C2\C(=O)N(C(C)C)c3ccccc32)nc2ccccc2c1=O` gave NLRP3 yeast inh 13, SKKanGAS inh 8, PfHsp90 set2 -12, tim10-1 inh 31, TIM10 inh 39, tim23-1 inh 56* and tim23-1 confirm 42*.
O=C1OC(/C=C/c2ccc(Cl)cc2)=NC/1=C/c1ccco1 was read as NLRP3 yeast inh 1, SKKanGAS inh 1, PfHsp90 set2 18, tim10-1 inh 34, TIM10 inh 24, tim23-1 inh 60* and tim23-1 confirm 42*.
Screening CC(=O)Nc1ccc(NC(=O)CS(=O)(=O)c2cn(CC(=O)N3CCC(C)CC3)c3ccccc23)cc1 returned NLRP3 yeast inh 5, SKKanGAS inh 2, PfHsp90 set2 -17, tim10-1 inh -8, TIM10 inh 1 and tim23-1 inh 2.
Screening C=C(C)C1CC=C(C)/C(=N/NC(=O)c2ccc(NC(=O)c3cccc(C)c3)cc2)C1 (stereo unspecified) returned NLRP3 yeast inh 6, SKKanGAS inh 12, PfHsp90 set2 -3, tim10-1 inh -1, TIM10 inh -40 and tim23-1 inh -25.
`CCC(C)n1cnc2c(c1=O)c1nc3ccccc3nc1n2Cc1ccc(OC)cc1` (stereo unspecified) gave NLRP3 yeast inh 20, SKKanGAS inh 17, PfHsp90 set2 -38, tim10-1 inh 37, TIM10 inh 35, tim23-1 inh 53* and tim23-1 confirm 52*.
For Oc1ccccc1/C=N/NC(=S)NC1CC2C=CC1C2 (stereo unspecified) the results were NLRP3 yeast inh -9, SKKanGAS inh 92*, PfHsp90 set2 -46, tim10-1 inh 18, TIM10 inh 40, tim23-1 inh 69* and tim23-1 confirm 46*.
Screening Cc1ccccc1C(=O)Oc1ccc(Sc2ccc(O)cc2)cc1 returned NLRP3 yeast inh 21, SKKanGAS inh 96*, tim10-1 inh 22, TIM10 inh 26, tim23-1 inh 57* and tim23-1 confirm -14.
For OC(c1ccccc1)(C1CCCCC1)C(CN1CCOCC1)c1ccccc1 (stereo unspecified) the results were NLRP3 yeast inh 1, SKKanGAS inh -2, PfHsp90 set2 2, tim10-1 inh 18, TIM10 inh 27, tim23-1 inh 50* and tim23-1 confirm 31.
O=C(N/N=C/c1coc2ccc(Cl)cc2c1=O)c1ccncc1 was read as NLRP3 yeast inh 14, SKKanGAS inh 9, PfHsp90 set2 -1, tim10-1 inh 8, TIM10 inh -12, tim23-1 inh 66* and tim23-1 confirm 56*.
